Assay [1] is described as follows: A549 cell viability effects, profiling panel, calcein-AM fluorescence, 48 h, basal (AID 1162). Further: test concentration not given here. To be noted: higher = more signal.
A short description of assay [2]: adipocyte viability effects, profiling panel, cell-based, 3T3-L1 adipocytes, calcein-AM fluorescence, 48 h, basal (AID 1163). Further: test concentration not given here. To be noted: 3T3-L1 adipocytes viability, higher = more signal.
Assay [3] is described as follows: HepG2 cell viability effects, profiling panel, calcein-AM fluorescence, 48 h, basal (AID 1164). Further: test concentration not given here. To be noted: higher = more signal.
A short description of assay [4]: MM1S cell viability effects, profiling panel, calcein-AM fluorescence, 48 h, basal (AID 1165).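 Further: viability of MM1S multiple myeloma cells under basal unstimulated conditions; test concentration not given here.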 The note with it: higher = more signal.
The nature of assay [5]: basal RPMI8226 viability, no added stimulus, profiling panel, cell-based, calcein-AM fluorescence, 48 h, PK04 Diversity Set (AID 1166).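 Further: cells grown under basal conditions without added stimulus; test concentration not given here.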 The note with it: RPMI8226 myeloma viability, higher = more signal.
A short description of assay [6]: basal HepG2 mitochondrial membrane potential changes, profiling panel, cell-based, JC-1 fluorescence, 24 h, 100 nL compound (AID 1167). Further: test concentration not given here. The note with it: higher = more signal.
The nature of assay [7]: basal 3T3-L1 adipocyte mitochondrial potential changes, profiling panel, cell-based, JC-1 fluorescence, 3T3-L1 adipocytes, 24 h, 100 nL compound (AID 1168). Further: test concentration not given here. The note with it: JC-1 mitochondrial fluorescence, higher = more signal, called active from +8 up or from −8 down.
The nature of assay [8]: basal RPMI8226 mitochondrial membrane potential changes, profiling panel, cell-based, JC-1 fluorescence, 24 h, 100 nL compound (AID 1169). Further: test concentration not given here. The note with it: RPMI8226 myeloma, JC-1 mitochondrial potential fluorescence, higher = more signal.
The nature of assay [9]: basal MM1S mitochondrial membrane potential changes, profiling panel, cell-based, JC-1 fluorescence, 24 h, 100 nL compound (AID 1170). Further: test concentration not given here. The note with it: higher = more signal.
Assay [10] is described as follows: A549 lung cancer cell viability effects, profiling panel, resazurin fluorescence, 24 h, PK04 Diversity Set (AID 1171). Further: test concentration not given here. The note with it: higher = more signal, called active from +8 up or from −8 down. A general note: Resazurin is reduced to fluorescent resorufin, in cell work by metabolically active cells.
Assay [11] can be described thus: HepG2 liver cancer cell viability effects, profiling panel, resazurin fluorescence, 24 h, PK04 Diversity Set (AID 1172). Further: test concentration not given here. The note with it: higher = more signal.
A short description of assay [12]: basal S. cerevisiae growth modulation, no modifier, primary screen, OD600, strain BY4716, 24 h, basal condition (AID 1173). The note with it: OD600, 24 h, higher = more signal, called active from +8 up or from −8 down.
Assay [13] is described as follows: MM1S myeloma cell viability, profiling panel, resazurin fluorescence, basal, 24 h, PK04 Diversity Set (AID 1174).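 Further: MM1S multiple myeloma cell line; test concentration not given here.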 To be noted: higher = more signal, called active from +8 up or from −8 down.
In assay [14] the target is Dihydroorotate dehydrogenase (quinone), mitochondrial (Plasmodium falciparum (isolate 3D7)) (UniProt Q08210). The assay can be described thus: PfDHODH enzyme inhibitors, primary screen, biochemical, C-terminal His tag, absorbance 600 nm (AID 1175).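 Further: recombinant parasite enzyme with a five histidine tag at its C terminus; test concentration not given here.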 The note with it: DCIP absorbance 600 nm, higher = more signal, called active from +8 up or from −8 down.
A short description of assay [15]: P. aeruginosa biofilm formation inhibitors, primary screen, strain PAO1, LB-PBS medium, absorbance 600 nm (AID 1176). Further: test concentration not given here. To be noted: P. aeruginosa PAO1 growth/biofilm, A600, 12 h; higher = more signal.
The nature of assay [16]: S. cerevisiae RM11-1a growth modifiers, primary screen, strain RM11-1a, OD600, basal, 24 h (AID 1177).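 Further: cultures grown under basal conditions with no added stressor; test concentration not given here.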 To be noted: OD600, 24 h, higher = more signal, called active from +8 up or from −8 down.
The nature of assay [17]: E. coli acrAB mutant growth effects, primary screen, E. coli filamentation inducers, strain DRC39, OD650, 24 h (AID 1178).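 Further: growth measured as culture turbidity by optical density at 650 nm; test concentration not given here.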 To be noted: higher = more signal, called active from +8 up or from −8 down.
The nature of assay [18]: E. coli acrAB mutant growth effects, primary screen, E. coli filamentation inducers, strain DRC39, OD650, 48 h (AID 1179).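 Further: screen aims at cell division blockers that make cells filament.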 To be noted: E. coli DRC39 delta-acrAB growth, higher = more signal, called active from +8 up or from −8 down.
Assay [19] can be described thus: RPMI8226 myeloma cell viability, profiling panel, resazurin fluorescence, basal, 24 h, PK04 Diversity Set (AID 1180).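 Further: RPMI8826 multiple myeloma cell line at 5000 cells per well; test concentration not given here.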 The note with it: higher = more signal.
Assay [20] deals with E3 ubiquitin-protein ligase XIAP (Homo sapiens) (UniProt P98170). The assay can be described thus: XIAP binders, primary screen, biophysical, small-molecule microarray, fluorescence 635 nm (AID 1181).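 Further: score merges 667 nm emission and signal to noise over triplicate slides.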 To be noted: small-molecule microarray binding, higher = more signal.

Calls of active or inactive are those of the source. Unless noted, how the calls were made is not given here.

Sequence of E3 ubiquitin-protein ligase XIAP (Homo sapiens) (P98170 whole entry, looked up): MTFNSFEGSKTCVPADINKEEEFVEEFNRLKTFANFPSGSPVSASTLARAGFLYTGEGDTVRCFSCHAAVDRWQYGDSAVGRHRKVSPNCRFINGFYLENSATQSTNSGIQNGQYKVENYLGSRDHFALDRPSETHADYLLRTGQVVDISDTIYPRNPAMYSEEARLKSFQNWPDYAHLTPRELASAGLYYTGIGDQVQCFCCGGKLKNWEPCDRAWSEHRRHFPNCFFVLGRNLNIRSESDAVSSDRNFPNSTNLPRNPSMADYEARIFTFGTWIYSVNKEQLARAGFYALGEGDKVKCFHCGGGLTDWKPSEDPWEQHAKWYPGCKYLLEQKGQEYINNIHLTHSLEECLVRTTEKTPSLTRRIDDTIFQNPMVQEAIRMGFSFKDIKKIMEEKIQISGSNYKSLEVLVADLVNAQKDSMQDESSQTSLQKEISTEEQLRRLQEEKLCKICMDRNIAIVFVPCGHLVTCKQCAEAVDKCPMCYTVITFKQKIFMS
Sequence of Dihydroorotate dehydrogenase (quinone), mitochondrial (Plasmodium falciparum (isolate 3D7)) (Q08210 whole entry, looked up): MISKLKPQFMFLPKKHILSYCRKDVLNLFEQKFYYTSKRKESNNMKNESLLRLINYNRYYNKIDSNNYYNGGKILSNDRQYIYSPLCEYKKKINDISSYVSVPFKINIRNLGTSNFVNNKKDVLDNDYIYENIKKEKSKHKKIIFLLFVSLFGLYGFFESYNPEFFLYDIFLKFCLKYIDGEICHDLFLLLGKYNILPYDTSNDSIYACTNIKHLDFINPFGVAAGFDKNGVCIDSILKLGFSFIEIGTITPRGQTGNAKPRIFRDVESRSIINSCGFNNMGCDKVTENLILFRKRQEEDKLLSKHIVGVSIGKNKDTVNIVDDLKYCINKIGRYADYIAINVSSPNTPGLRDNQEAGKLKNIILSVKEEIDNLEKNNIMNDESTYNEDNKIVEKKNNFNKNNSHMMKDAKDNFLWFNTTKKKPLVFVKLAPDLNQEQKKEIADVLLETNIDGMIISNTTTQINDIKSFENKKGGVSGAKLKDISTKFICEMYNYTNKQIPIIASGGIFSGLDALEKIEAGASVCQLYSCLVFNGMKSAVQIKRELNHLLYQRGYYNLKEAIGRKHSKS

For `C[N+](C)(C)CCCC[C@@H]1NC(=O)[C@H]2C[C@@H](C(=O)NCCCCCCNC(=O)CS)[C@@H](c3cccc(OCCO)c3)N2C1=O`, the z-score in assay [1] is -1.42; in assay [2] it was -0.132; in assay [3] it was -0.153; in [4], 0.0157; in assay [5] it was -0.682; in assay [6], 0.325. The z-score is 0.0973 (inactive) in assay [7]; -0.277 in [8]; -0.326 in [9]; -0.257 (inactive) in assay [10]; -0.191 in assay [11]; 0.578 (inactive) in assay [12]. Further, the z-score in assay [13] was -0.0499 (inactive); in assay [15] it was -0.0896 (inactive); in [16], 0.293 (inactive); in assay [17], 0.474 (inactive); in assay [18] it was 0.645 (inactive); in [19], -0.442. Besides, the composite z-score in assay [14] was 0.459 (inactive); in assay [20], -0.227.
With `O=C1C[C@@](C(=O)NCC(F)(F)F)(c2ccc([N+](=O)[O-])cc2)[C@@H](c2ccc(CO)cc2I)N1C1CCCCC1`, the z-score was -0.0922 in assay [1]; 0.665 in assay [2]; -0.644 in assay [3]; -2.28 in assay [4]; -1.65 in [5]; 0.548 in assay [6]. For the same compound, the z-score in assay [7] is -0.226 (inactive); in assay [8] it was -0.521; in assay [9] it was -1.02; in assay [10], 0.324 (inactive); in assay [11], -0.0199; in assay [12], -0.805 (inactive). Moreover, the z-score in assay [13] was 0.233 (inactive); in assay [15], 0.609 (inactive); in [16], 0.195 (inactive); in [17] it was -0.218 (inactive); in [18], -0.182 (inactive); in assay [19] it was -0.589. Besides, the composite z-score in [14] was -0.277 (inactive); in assay [20], -0.0172.
For the compound `COC(=O)C[C@H]1O[C@]2(C(=O)N(C)c3ccccc32)[C@@H](C)[C@@H]1[Si](C)(C)F`, the z-score was 0.0967 in assay [1]; 0.587 in [2]; 1.21 in assay [3]; 0.0544 in [4]; -0.804 in [5]; 0.65 in assay [6]. Further, the z-score is -0.125 (inactive) in assay [7]; 0.452 in assay [8]; 0.632 in assay [9]; 2.22 (inactive) in [10]; 0.951 in assay [11]; -2.55 (inactive) in assay [12]. Besides, the z-score is 1.55 (inactive) in assay [13]; 0.908 (inactive) in assay [15]; -2.64 (inactive) in assay [16]; 1.51 (inactive) in [17]; 0.847 (inactive) in assay [18]; 2.42 in assay [19]. Further, the composite z-score in assay [14] was -1.49 (inactive); in [20] it was 0.103.
For `OCCCC1=CC(c2cccs2)N(Cc2cc3c(cc2Br)OCO3)CC1` (stereo not given), the z-score is -0.433 in [1]; 1.03 in assay [2]; 0.145 in assay [3]; -1.44 in assay [4]; -1.52 in assay [5]; -0.578 in assay [6]. Also, the z-score in [7] is -0.359 (inactive); in assay [8] it was -0.707; in assay [9] it was -0.145; in [10] it was -0.178 (inactive); in assay [11], -0.429; in assay [12], -2.09 (inactive). Further, the z-score in [13] was -0.643 (inactive); in [15], 0.531 (inactive); in [16] it was -0.174 (inactive); in [17] it was -0.341 (inactive); in assay [18], -0.681 (inactive); in assay [19], -0.829. The figures for the composite z-score in [14] and in [20] were -0.966 (inactive) and 0.019, respectively.
Consider `COCC(=C=CC[C@@H](O)c1cccc(OCCO)c1)C[C@@H](O)c1ccccn1`, for which the z-score in assay [1] is 0.492; in assay [2], -0.0288; in [3], -0.112; in assay [4] it was 0.265; in [5], -0.51; in assay [6] it was 0.00274. In addition, the z-score was 0.613 (inactive) in assay [7]; 0.00702 in assay [8]; -0.0149 in assay [9]; 0.391 (inactive) in [10]; 0.353 in [11]; -0.449 (inactive) in assay [12]. Moreover, the z-score in assay [13] is 0.423 (inactive); in [15], -0.353 (inactive); in assay [16] it was 0.0156 (inactive); in assay [17] it was 0.947 (inactive); in assay [18], 0.604 (inactive); in assay [19] it was 0.973. Further, the composite z-score is -1.61 (inactive) in assay [14] and 0.0471 in assay [20].
In the case of `C=CCN1C(=O)[C@@]2(CC=C)N=C(c3ccc(OCCCO)cc3)O[C@H]2c2ccccc21`, the z-score in [1] is 0.248; in [2], 1.68; in assay [3], -0.515; in assay [4] it was -3.41; in assay [5] it was -3.72; in [6] it was 1.62. The z-score in assay [7] is 2.61 (inactive); in assay [8], -1.02; in [9], -2.1; in assay [10] it was -2.08 (inactive); in assay [11], -0.492; in assay [12], -2.87 (inactive). The z-score in assay [13] is -3.88 (inactive); in [15], 2.21 (inactive); in [16] it was 0.113 (inactive); in assay [17], 1.19 (inactive); in assay [18], 2.46 (inactive); in [19], -3.54. Also, the composite z-score in [14] was -1.17 (inactive); in assay [20], 0.0842.

Source of the values: PubChem BioAssay.
